Screening results: PubChem BioAssay, National Center for Advancing Translational Sciences (NCATS)
Shown are actives, neighbours in structure and some others; about 2.5% of the full set was active somewhere.
L3MBTL1 inh = blocks human L3MBTL1; Q9Y468; AlphaScreen L3MBTL1–H3K9me1 peptide binding; Potency, µM (series often up to 57.1 µM), for inactives: at the highest dose activity, negative = inhibition, most hits filed as inhibitors; hit rate 0.66% among 230,000; AID 485360; also: % is scaled to controls: 0 for no effect and ±100 for the full control effect; nearly all actives have a fitted effect of over 60% in size
Target sequence (Q9Y468 whole entry, looked up): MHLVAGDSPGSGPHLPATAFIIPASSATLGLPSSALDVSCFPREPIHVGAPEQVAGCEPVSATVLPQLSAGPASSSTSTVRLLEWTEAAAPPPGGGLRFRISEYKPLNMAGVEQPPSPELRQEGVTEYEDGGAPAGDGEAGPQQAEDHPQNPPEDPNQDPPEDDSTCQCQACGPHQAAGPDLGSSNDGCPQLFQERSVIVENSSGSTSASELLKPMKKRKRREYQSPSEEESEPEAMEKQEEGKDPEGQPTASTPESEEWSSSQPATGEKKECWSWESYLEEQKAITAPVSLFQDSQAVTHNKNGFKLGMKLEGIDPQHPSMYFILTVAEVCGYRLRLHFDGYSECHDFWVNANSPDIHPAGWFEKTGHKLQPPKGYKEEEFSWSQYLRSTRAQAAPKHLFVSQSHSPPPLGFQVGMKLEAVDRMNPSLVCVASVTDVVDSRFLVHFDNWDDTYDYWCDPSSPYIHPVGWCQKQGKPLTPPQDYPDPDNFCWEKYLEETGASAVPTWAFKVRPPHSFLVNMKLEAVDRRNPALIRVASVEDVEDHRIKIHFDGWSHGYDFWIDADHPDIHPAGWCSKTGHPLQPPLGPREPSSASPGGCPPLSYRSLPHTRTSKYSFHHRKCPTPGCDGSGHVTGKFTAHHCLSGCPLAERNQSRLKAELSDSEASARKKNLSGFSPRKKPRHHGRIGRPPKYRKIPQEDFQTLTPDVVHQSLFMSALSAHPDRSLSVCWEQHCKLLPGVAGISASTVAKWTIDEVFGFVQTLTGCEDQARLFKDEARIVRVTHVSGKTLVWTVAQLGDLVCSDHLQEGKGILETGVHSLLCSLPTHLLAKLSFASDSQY
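Read-out is AlphaScreen signal from streptavidin donor and nickel chelate acceptor beads (10 ug/mL final each) bridging L3MBTL1 (50 nM) and biotinylated K9-monomethylated H3(1-15) peptide (75 nM), after 30 min compound exposure at room temperature.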
Pol iota inh = inhibitors of human DNA polymerase iota | Q9UNA4 | Pol iota fluorescent replication assay, 10 min | Potency, µM (titrated, usually from 115 µM), without a hit: at the highest dose activity, negative = inhibition, usual class: inhibitors | hit rate 1% among 390,000
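Fluorescent replication assay read twice, at 0 min and 10 min after adding 50 nM (final) substrate. Enzyme (10 nM) and compounds were first incubated 15 min at room temperature; enzyme-free buffer wells were negative controls.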
Pol eta inh-1 = DNA polymerase eta (human) inhibition; Q9Y253; recombinant Pol eta, fluorescent DNA replication assay; Potency, µM (series often up to 114 µM), for inactives: at the top dose activity change, negative = inhibition, hits mostly inhibitors; hit rate 1.2% among 390,000; AID 588591; also: % is scaled to controls: 0 for no effect and ±100 for the full control effect
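Pol eta (10 nM) was preincubated with compounds for 15 min at room temperature, after which fluorescent replication substrate (50 nM final) was added to start the reaction. Fluorescence was read kinetically at 0 and 10 min.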
Pol kappa inh-1 = inhibitors of human DNA polymerase kappa | purified Pol kappa, fluorescent DNA synthesis assay, 10 min | Potency, µM (series often up to 107 µM), without a hit: at the top dose activity, negative = inhibition, most hits filed as inhibitors | hit rate 0.53% among 400,000; also: % is scaled to controls: 0 for no effect and ±100 for the full control effect
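Here, compound and 10 nM enzyme are combined for 15 min at room temperature; adding 50 nM substrate (final) starts DNA synthesis, tracked by fluorescence at 0 and 10 min against buffer-only wells.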
WRN inhibitor = inhibitors of human WRN helicase; hit rate 0.46% among 360,000; Potency, µM (doses to about 114 µM), for the others: at the top dose activity change, negative = inhibition, most hits filed as inhibitors; AID 651768; WRN helicase unwinding, fluorescent forked duplex, kinetic; also: % is scaled to controls: 0 for no effect and ±100 for the full control effect; nearly all actives have a fitted effect of over 55% in size
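Screening of the MLSMR collection measured strand separation of a quenched forked DNA duplex (100 nM) by 20 nM WRN with 2 mM ATP, all final. Compounds were preincubated with enzyme 15 min at room temperature.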
Pol beta inh = blocks human DNA polymerase beta activity; hit rate 1.3% among 340,000; P06746; AID 485314; Pol beta primer extension/strand displacement, fluorescence kinetic; Potency, µM (series often up to 114 µM), for the others: at the top dose activity change, negative = inhibition, most hits filed as inhibitors; also: % is scaled to controls: 0 for no effect and ±100 for the full control effect
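Kinetic readout of DNA synthesis with strand displacement by Pol beta. Compound and 10 nM enzyme sit 15 min at room temperature; 50 nM substrate starts the reaction, read immediately and at 10 min.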
Pol kappa inh-2 = confirmation of human DNA polymerase kappa inhibitors | shares compounds with Pol eta inh-1 | purified Pol-kappa, fluorescent strand-displacement substrate | Potency, µM, actives largely listed as inhibitors | hit rate 76% among 920 | AID 720501
Pol eta inh-2 = confirmation of human DNA polymerase eta inhibitors | shares compounds with Pol eta inh-1 | Pol eta primer extension, TAMRA/BHQ fluorescence, 10 min | Potency, µM, most hits filed as inhibitors | hit rate 64% among 2,600
* hit, by the source's call; [ ] = another dose, or the depositor's remark. Calls follow the shape of the dose curve; as a rule, active = well fitted curve in the direction sought with a large enough effect; inconclusive = small, poorly fitted or top-dose-only effect, or another doubt; inactive = no such curve, though single readings can be large; an effect the other way counts as inactive or inconclusive. Potency is read from the fitted curve at half-maximal effect.

CCNC(=O)CN(CCc1ccccc1)S(C)(=O)=O was read as L3MBTL1 inh 21%[11.4 µM], Pol iota inh 12%, Pol eta inh-1 -17%, Pol kappa inh-1 1%, WRN inhibitor 9% and Pol beta inh -4%.
`CC(=O)c1ccc(NC(=S)NC(=O)/C=C/c2ccco2)cc1` gave L3MBTL1 inh inconclusive, Pol iota inh inconclusive, Pol eta inh-1 inconclusive, Pol kappa inh-1 -32%, WRN inhibitor -17% and Pol beta inh -8%.
Screening Cc1ccc(C(=O)Nc2cc(S(=O)(=O)N3CCOCC3)ccc2N2CCCC2)cc1 returned L3MBTL1 inh 2%, Pol iota inh 10%, Pol eta inh-1 -25%, Pol kappa inh-1 -5% and WRN inhibitor 0%.
Screening COc1ccc(-c2nn(CCC(=O)O)cc2/C=C2\SC(N)=NC2=O)cc1OC returned L3MBTL1 inh -5%, Pol iota inh -21%, Pol eta inh-1 10µM*, Pol kappa inh-1 inconclusive, WRN inhibitor -5%[11.6 µM], Pol beta inh -1% and Pol eta inh-2 43*.
For O=c1c2cc(N3CCOCC3)ccc2[nH]c(=S)n1Cc1cccc(Cl)c1 the results were L3MBTL1 inh 2%, Pol iota inh -6%, Pol eta inh-1 -7%, Pol kappa inh-1 6%, WRN inhibitor -16% and Pol beta inh 8%.
Screening COc1cccc2sc(NN)nc12 returned Pol iota inh 41%, Pol eta inh-1 2%, Pol kappa inh-1 -7%, WRN inhibitor inconclusive and Pol beta inh -8%.
`COc1ccc(OC)c(NC(=O)c2cc(-c3ccc(C)cc3O)n[nH]2)c1` gave Pol iota inh 7%, Pol eta inh-1 -10%, Pol kappa inh-1 -4%, WRN inhibitor -8% and Pol beta inh inconclusive.
Screening Cc1noc(NS(=O)(=O)c2ccc(NC(=O)c3ccoc3C)cc2)c1C returned L3MBTL1 inh inconclusive, Pol iota inh 40µM*, Pol eta inh-1 10µM*, Pol kappa inh-1 inconclusive, WRN inhibitor -23%[57.1 µM], Pol beta inh inconclusive and Pol eta inh-2 inconclusive.
Screening O=C1NC[C@@H](CCCCN2C[C@H](Cc3ccccc3)N(CCC3CCCCC3)C(=O)C2=O)N(CCc2ccc(O)cc2)C1=O returned WRN inhibitor -5%.
O=c1c(C(c2c(O)nc3n(c2=O)CCS3)c2cccc3ccccc23)c(O)nc2n1CCS2 was read as L3MBTL1 inh -5%, Pol iota inh inconclusive, Pol eta inh-1 22µM*, Pol kappa inh-1 40µM*, WRN inhibitor inconclusive, Pol beta inh inconclusive and Pol eta inh-2 inconclusive.
Screening CC1=NN(c2ccc(Cl)c(C(=O)O)c2)C(=O)/C1=C\c1ccc(-c2ccc(C(=O)O)cc2)o1 returned Pol iota inh inconclusive, Pol eta inh-1 13µM*, Pol kappa inh-1 inconclusive, WRN inhibitor inconclusive, Pol beta inh 16µM*, Pol kappa inh-2 15* and Pol eta inh-2 inconclusive.
O=C(O)c1cc(-c2ccc(/C=N/Nc3ccc(Cl)cc3)o2)ccc1Cl was read as L3MBTL1 inh -10%, Pol iota inh inconclusive, Pol eta inh-1 inconclusive, Pol kappa inh-1 -23%, WRN inhibitor -9%[11.6 µM] and Pol beta inh -20%.
`C=CCOc1ccccc1/C=c1\sc2nc(=O)c(C)nn2c1=O` gave L3MBTL1 inh inconclusive, Pol iota inh 10µM*, Pol eta inh-1 28µM*, Pol kappa inh-1 50µM*, WRN inhibitor inconclusive, Pol beta inh 25µM*, Pol kappa inh-2 38* and Pol eta inh-2 21*.
For O=C(O)CCCC(=O)N1N=C(c2ccccc2)CC1c1cccs1 (stereo not given) the results were L3MBTL1 inh -8%, Pol iota inh 46%, Pol eta inh-1 -7%, Pol kappa inh-1 -2%, WRN inhibitor 4% and Pol beta inh 13%.
`COc1ccccc1N(CC(=O)NC1CCCC1)C(=O)CNC(=O)c1cccs1` gave Pol iota inh 29%, Pol eta inh-1 -18%, Pol kappa inh-1 9%, WRN inhibitor -1% and Pol beta inh 16%.
Screening O=C(C1Cc2ccccc2CN1C(=O)c1ccccc1)N1CCN(c2ccccc2)CC1 (stereo not given) returned L3MBTL1 inh inconclusive, Pol iota inh inconclusive, Pol eta inh-1 79µM*, Pol kappa inh-1 inconclusive, WRN inhibitor -7%[11.6 µM], Pol beta inh 32µM*, Pol kappa inh-2 inconclusive and Pol eta inh-2 76*.
`COCC(=O)OCC(=O)N1N=C(c2ccc(Cl)cc2)CC1c1ccco1` (stereo not given) gave L3MBTL1 inh -16%, Pol iota inh 64%, Pol eta inh-1 -9%, Pol kappa inh-1 -5%, WRN inhibitor -3% and Pol beta inh -1%.
CC(C)(C)C(=O)Cn1c(=O)n(-c2ccc(F)cc2F)c(=O)c2sccc21 was read as Pol iota inh 35%, Pol eta inh-1 -21%, Pol kappa inh-1 0%, WRN inhibitor -5% and Pol beta inh 7%.
For CC1CCN(S(=O)(=O)c2ccc(NC(=O)c3ccccc3F)cc2)CC1 the results were Pol iota inh 54%, Pol eta inh-1 -12%, Pol kappa inh-1 -8%, WRN inhibitor inconclusive and Pol beta inh 6%.
`Cc1cc(C)cc(-n2c(C)cc(C(=S)N3CCOCC3)c2C)c1` gave L3MBTL1 inh -21%, Pol iota inh 154%, Pol eta inh-1 -1%, Pol kappa inh-1 -6%, WRN inhibitor 5% and Pol beta inh 1%.
Screening Cc1cc2nc(-c3ccc(SCc4ccc(C(=O)O)cc4)nc3)[nH]c2cc1C returned L3MBTL1 inh -3%, Pol iota inh inconclusive, Pol eta inh-1 28µM*, Pol kappa inh-1 -18%, WRN inhibitor inconclusive, Pol beta inh 22µM* and Pol eta inh-2 38*.
COc1ccc(C2Nc3ccccc3NC3=C2C(=O)CC(C)(C)C3)cc1 (stereo not given) was read as Pol iota inh inconclusive, Pol eta inh-1 -10%, Pol kappa inh-1 12%, WRN inhibitor -13% and Pol beta inh 45%.
For COCCN(Cc1ccccc1)C(=O)c1ccc2c(c1)NC(=O)CS2 the results were L3MBTL1 inh -6%, Pol iota inh inconclusive, Pol eta inh-1 -5%, Pol kappa inh-1 6% and WRN inhibitor 6%.
`O=C(COC(=O)COc1ccccc1)Nc1ncc([N+](=O)[O-])s1` gave L3MBTL1 inh -6%, Pol iota inh inconclusive, Pol eta inh-1 10µM*, Pol kappa inh-1 inconclusive, WRN inhibitor inconclusive, Pol kappa inh-2 12* and Pol eta inh-2 30*.
O=S(=O)(NCc1ccccc1)c1ccc(Cl)cc1 was read as Pol iota inh 22%, Pol eta inh-1 -12%, Pol kappa inh-1 -7%, WRN inhibitor -2% and Pol beta inh 9%.
Nc1nonc1C(=O)N/N=C/c1ccc(-c2ccc(Cl)c(C(=O)O)c2)o1 was read as L3MBTL1 inh -92%, Pol iota inh 22µM*, Pol eta inh-1 13µM*, Pol kappa inh-1 inconclusive, WRN inhibitor inconclusive, Pol beta inh inconclusive and Pol eta inh-2 48*.
